Experimental findings from PubChem BioAssay are described below.

Inconclusive results are not listed. Calls of active or inactive are those of the source.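 Rule for the calls, unless noted: active = GFP response, as percent of the DMSO control, above the screen-wide mean plus 3 SD, about 139; inconclusive = no response measured because the compound's own fluorescence interfered; inactive = the rest.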 Peptide text beside a SMILES is read from it. * marks the point of attachment. Boc = CC(C)(C)OC(=O)*

Broadly, the inhibition is the relative decrease from the control value, in per cent.

Test [1] is described as follows: yeast TOR pathway RPL19A-GFP modulators, primary screen, cell-based, S. cerevisiae, multiplex flow cytometry (AID 1862; in the data active = percent of DMSO control GFP below about 86%;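 note: lower values mimic rapamycin by blocking the RPL19A rise seen in DMSO cells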). The settings on record: S. cerevisiae RPL19A-GFP strain, flow cytometry fluorescence, 3 h; at 10 µM; stronger effect = lower value. A general note: In flow cytometry, cells or beads pass a laser one at a time.
Test [2] can be described thus: modulators of MEP2-GFP levels in yeast, primary screen, S. cerevisiae, multiplex flow cytometry (AID 1867).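 Note: median GFP channel fluorescence of barcode-gated MEP2-GFP cells measured by flow cytometry.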 The settings on record: S. cerevisiae MEP2-GFP strain, 3 h, at 10 µM, stronger effect = higher value, 100% means same as DMSO wells.
A short description of test [3]: modulators of CIT2-GFP expression in yeast, primary screen, S. cerevisiae, GFP fusion, multiplex flow cytometry (AID 1870;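 active = percent response above a set limit, the screen-wide mean plus 3 SD, cut at about 130% in these data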;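 note: barcoded CIT2-GFP strain pooled with four other GFP strains with rapamycin as positive control; median GFP fluorescence per well over plate mean of DMSO wells so 100% = DMSO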). The settings on record: 3 h, at 10 µM, stronger effect = higher value.
Test [4] can be described thus: modulators of LAP4-GFP expression in yeast, primary screen, S. cerevisiae, multiplex flow cytometry (AID 1873;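 active = GFP signal, as percent of the solvent control, above the screen mean plus 3 SD, about 149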). The settings on record: 3 h, at 10 µM, stronger effect = higher value.
Test [5] is described as follows: modulators of AGP1-GFP expression in yeast TOR pathway, primary screen, cell-based, multiplex flow cytometry, S. cerevisiae (AID 1887;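 active = GFP signal above the screen-wide mean plus 3 SD, that is over about 124.5% of the solvent control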;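 note: AGP1-GFP fusion strain of S. cerevisiae within a five-strain barcoded multiplex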). The settings on record: 3 h, at 10 µM, stronger effect = higher value.
Test [6] is described as follows: inhibitors of CD8+ T cell-vesicle binding, pilot screen, LFA-1/ICAM-1 modulator project, MLPCN validation set, flow cytometry (AID 2523;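 active = response below a set limit, under 55% cells CD8-positive and vesicle-bound, and CD8 cells' 90th-percentile brightness under 279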;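 for vesicle binding response: mean PE anti-B7-1 fluorescence of CD8+ cells relative to row control; 100% = QL9-loaded vesicles with DMSO vehicle in the same plate row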). The settings on record: 2C mouse CD8+ T cells, at 7 µM, stronger effect = lower value; double positive events: measured here: CD8+/vesicle+ event percentage.
The target in test [7] is Integrin beta-1 (Homo sapiens) + Integrin alpha-4 (Homo sapiens) (UniProt P13612+P05556). Kind of test: inhibition of HUTS-21 binding to VLA-4, pilot screen, VLA-4 allosteric modulator project, U937 cells, HUTS-21 mAb, flow cytometry, validation set (AID 2674;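 active = inhibition above 50%, about 3 SD of the validation set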;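 note: antibody binding induced by the VLA-4 ligand LDV present at three times its Kd; 0% = LDV ligand with antibody and no compound and 100% = antibody without LDV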). The settings on record: HUTS-21 LIBS mAb binding, at 6.7 µM, stronger effect = higher value, binding induced by LDV ligand.

The nature of test [8]: superoxide lowering in aged yeast cells, pilot screen, validation compound set (AID 2706;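 active = superoxide response below 65% of plate, a cut near 3 SD across the whole screen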;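 note: yeast exposed to compound for one week at 30 degrees C before staining; 100% = mean of all compound wells on the same plate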). The settings on record: S. cerevisiae aging, superoxide DHE fluorescence; at 10 µM, stronger effect = lower value.
Test [9] deals with Beta-adrenergic receptor kinase 1 (Homo sapiens) (UniProt P25098). Kind of test: GRK2 binders displacing RNA aptamer, biochemical, validation, human GRK2, bead flow cytometry (AID 488806;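 active = aptamer binding inhibition above 30%, about 3 SD of noise from non-fluorescent compounds; inactive = inhibition at or below 30%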). The settings on record: bead-bound GRK2, FAM-aptamer displacement, at 10 µM, stronger effect = higher value.
For test [10], the target named is AP-2 complex subunit beta (Homo sapiens) (UniProt P63010). The experiment in a line: inhibitors of arrestin peptide binding to AP2, pilot screen, biochemical, validation set, GST-AP2 beads, flow cytometry (AID 504541;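 active = inhibition above 54%, about 3 SD of non-fluorescent compounds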;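 note: AP2 carries R879A mutation and is captured from E. coli lysate; bead-bound FITC arrestin peptide fluorescence measuring arrestin peptide binding to AP2; 0% = DMSO wells and 100% = excess unlabeled arrestin peptide control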). The settings on record: FITC arrestin peptide, at 10 µM, stronger effect = higher value, AP2 beta2 appendage fragment, R879A mutant.
Test [11] can be described thus: yeast V-ATPase proton transport modulators, S. cerevisiae, pHLuorin, HTS validation (AID 504600; in the data active = response above about 15%;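 note: plate controls were DMSO for no effect and reference compound for full effect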). The settings on record: S. cerevisiae pHLuorin cytosolic pH, at 10 µM, stronger effect = higher value.
The test system of test [12] is anti-desmoglein-3 scFv antibody binding to human DSG3. The experiment in a line: inhibitors of anti-DSG3 scFv binding to DSG3, pilot screen, biochemical, validation compound set, bead-based, flow cytometry (AID 588368;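 active = binding below the plate cutoff, the plate median minus 3 SD, with a reading above zero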;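 note: signal is the median channel fluorescence of bead-bound GFP antibody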). The settings on record: Protein G beads, DSG3-Fc, scFv-GFP binding, at 10 µM, stronger effect = lower value.
Test [13] is described as follows: inhibitors of fungal efflux pumps CDR1, CDR2, MDR1, pilot screen, validation compound set, multiplex, phenotypic (AID 588506;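 active = efflux inhibition above 0.42, the validation set average plus 4 SD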;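 note: Nile Red retained in cells so higher fluorescence means more efflux inhibition; 0 = negative control wells and 1 = enniatin B 25 µM full block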). The settings on record: S. cerevisiae pump-expressing triplex, Nile Red efflux flow cytometry; at 10 µM; stronger effect = higher value; the pumps come from Candida albicans.
Test [14] concerns the target ATP-binding cassette sub-family B member 6 (Homo sapiens) (UniProt Q9NP58). Kind of test: ABCB6 transporter inhibitors, pilot screen, K562-ABCB6 cells, flow cytometry, validation set (AID 588550;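 active = inhibition above the screen-wide mean plus 3 SD, about 51%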;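 note: 0% = DMSO wells and 100% = benzethonium chloride 70 µM positive control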). The settings on record: K562-ABCB6 porphyrin accumulation, 1 h, at 10 µM, stronger effect = higher value.
Test [15] can be described thus: promoters of myeloid differentiation in arrested cells, primary screen, cell-based, GFP/MAC1 double positive, flow cytometry, validation set (AID 588685;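 active = differentiation response of at least 50%, scaled between solvent and reference control, from cells with both markers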;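 note: compound exposure lasts four days before antibody staining and flow analysis; 0% = DMSO wells and 100% = 5 µM fulvestrant positive control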). The settings on record: ER-HoxA9 marrow cells, stronger effect = higher value, normalized: vehicle 0, fulvestrant 100.

Sequence of Beta-adrenergic receptor kinase 1 (Homo sapiens) (P25098 whole entry, looked up): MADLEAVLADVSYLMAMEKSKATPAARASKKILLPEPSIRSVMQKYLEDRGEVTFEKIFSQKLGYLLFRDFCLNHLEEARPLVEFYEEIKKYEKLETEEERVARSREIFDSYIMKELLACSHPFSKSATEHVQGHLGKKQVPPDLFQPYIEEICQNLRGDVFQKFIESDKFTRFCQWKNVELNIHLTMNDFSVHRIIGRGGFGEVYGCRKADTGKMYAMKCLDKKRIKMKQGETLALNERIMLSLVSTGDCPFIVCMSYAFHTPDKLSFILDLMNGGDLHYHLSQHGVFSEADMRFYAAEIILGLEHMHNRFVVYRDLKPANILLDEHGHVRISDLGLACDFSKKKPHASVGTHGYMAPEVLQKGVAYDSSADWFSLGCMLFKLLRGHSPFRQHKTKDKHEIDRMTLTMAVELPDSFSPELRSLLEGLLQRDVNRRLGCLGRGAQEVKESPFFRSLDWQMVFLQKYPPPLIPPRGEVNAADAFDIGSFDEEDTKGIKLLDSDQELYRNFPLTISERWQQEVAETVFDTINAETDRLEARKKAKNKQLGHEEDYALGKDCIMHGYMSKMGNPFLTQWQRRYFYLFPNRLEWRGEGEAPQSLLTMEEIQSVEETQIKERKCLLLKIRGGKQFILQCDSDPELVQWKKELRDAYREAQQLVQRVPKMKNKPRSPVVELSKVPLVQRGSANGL
Sequence of AP-2 complex subunit beta (Homo sapiens) (P63010 whole entry, looked up, the tested form may be a part, one chain of several): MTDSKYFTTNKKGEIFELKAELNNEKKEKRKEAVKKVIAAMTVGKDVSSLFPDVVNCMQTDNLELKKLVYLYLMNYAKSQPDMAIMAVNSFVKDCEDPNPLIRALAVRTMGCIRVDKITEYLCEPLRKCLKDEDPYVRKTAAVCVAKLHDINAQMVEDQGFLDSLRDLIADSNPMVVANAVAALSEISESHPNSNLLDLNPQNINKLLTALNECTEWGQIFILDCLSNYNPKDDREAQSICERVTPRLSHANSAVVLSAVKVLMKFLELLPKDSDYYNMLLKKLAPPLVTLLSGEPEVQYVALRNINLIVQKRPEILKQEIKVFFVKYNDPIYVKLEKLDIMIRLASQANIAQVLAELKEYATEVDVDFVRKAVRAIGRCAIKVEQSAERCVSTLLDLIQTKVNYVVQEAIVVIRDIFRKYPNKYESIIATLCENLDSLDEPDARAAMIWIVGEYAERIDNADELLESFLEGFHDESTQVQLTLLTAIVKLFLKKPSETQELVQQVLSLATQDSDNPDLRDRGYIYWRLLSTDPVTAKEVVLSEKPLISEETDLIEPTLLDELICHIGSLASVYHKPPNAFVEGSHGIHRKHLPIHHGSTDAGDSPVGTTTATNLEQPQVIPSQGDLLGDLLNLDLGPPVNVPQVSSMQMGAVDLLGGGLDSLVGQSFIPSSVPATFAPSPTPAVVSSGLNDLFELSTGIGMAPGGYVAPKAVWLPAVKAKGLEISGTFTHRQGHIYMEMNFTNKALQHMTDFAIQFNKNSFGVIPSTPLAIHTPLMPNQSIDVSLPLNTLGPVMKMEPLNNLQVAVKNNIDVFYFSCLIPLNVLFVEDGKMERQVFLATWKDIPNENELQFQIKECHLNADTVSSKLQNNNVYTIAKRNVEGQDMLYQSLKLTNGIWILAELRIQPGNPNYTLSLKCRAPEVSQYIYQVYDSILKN
Sequence of ATP-binding cassette sub-family B member 6 (Homo sapiens) (Q9NP58 whole entry, looked up): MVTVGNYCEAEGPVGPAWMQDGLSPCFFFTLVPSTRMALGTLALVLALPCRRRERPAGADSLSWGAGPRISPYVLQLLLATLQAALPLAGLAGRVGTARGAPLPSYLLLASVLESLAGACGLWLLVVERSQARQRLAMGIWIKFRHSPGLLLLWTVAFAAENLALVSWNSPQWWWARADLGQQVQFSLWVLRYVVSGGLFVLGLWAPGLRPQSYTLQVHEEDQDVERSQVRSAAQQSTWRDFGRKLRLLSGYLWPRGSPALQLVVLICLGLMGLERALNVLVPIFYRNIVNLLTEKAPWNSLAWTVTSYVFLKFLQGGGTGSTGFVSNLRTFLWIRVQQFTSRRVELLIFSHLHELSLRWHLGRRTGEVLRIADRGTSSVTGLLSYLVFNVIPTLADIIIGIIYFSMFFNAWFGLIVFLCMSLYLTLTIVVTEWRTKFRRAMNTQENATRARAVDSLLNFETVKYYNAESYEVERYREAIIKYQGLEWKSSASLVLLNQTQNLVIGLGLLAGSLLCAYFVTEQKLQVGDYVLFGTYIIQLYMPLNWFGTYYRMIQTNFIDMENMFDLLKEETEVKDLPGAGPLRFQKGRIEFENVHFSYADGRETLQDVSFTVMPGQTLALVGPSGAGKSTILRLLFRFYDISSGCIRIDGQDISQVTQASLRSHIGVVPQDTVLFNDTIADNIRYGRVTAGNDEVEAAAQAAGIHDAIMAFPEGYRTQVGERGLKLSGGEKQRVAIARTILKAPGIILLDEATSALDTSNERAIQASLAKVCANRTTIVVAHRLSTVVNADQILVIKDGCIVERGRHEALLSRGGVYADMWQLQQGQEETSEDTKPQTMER
Sequence of Integrin beta-1 (Homo sapiens) + Integrin alpha-4 (Homo sapiens) (P05556 whole entry, looked up): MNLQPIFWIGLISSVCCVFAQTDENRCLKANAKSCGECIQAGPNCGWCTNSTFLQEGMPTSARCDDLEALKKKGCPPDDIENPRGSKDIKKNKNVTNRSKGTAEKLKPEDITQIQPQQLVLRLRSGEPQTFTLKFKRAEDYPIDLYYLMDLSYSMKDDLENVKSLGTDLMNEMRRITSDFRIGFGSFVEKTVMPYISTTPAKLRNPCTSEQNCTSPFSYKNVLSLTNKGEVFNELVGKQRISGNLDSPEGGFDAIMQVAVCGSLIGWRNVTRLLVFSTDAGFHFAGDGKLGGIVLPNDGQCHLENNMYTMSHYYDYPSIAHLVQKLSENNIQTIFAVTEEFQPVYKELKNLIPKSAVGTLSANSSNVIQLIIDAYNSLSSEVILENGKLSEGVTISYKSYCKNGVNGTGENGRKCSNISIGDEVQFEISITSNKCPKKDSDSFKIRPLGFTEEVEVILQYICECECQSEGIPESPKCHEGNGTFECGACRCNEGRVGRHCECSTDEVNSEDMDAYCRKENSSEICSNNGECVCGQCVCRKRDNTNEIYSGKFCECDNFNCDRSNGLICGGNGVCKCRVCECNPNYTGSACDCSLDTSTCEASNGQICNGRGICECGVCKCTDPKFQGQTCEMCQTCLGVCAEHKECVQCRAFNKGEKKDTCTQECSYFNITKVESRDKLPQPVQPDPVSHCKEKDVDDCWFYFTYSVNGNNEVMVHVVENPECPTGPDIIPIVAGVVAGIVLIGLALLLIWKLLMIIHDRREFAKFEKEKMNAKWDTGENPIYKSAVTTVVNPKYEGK
Sequence of Integrin beta-1 (Homo sapiens) + Integrin alpha-4 (Homo sapiens) (P13612 whole entry, looked up): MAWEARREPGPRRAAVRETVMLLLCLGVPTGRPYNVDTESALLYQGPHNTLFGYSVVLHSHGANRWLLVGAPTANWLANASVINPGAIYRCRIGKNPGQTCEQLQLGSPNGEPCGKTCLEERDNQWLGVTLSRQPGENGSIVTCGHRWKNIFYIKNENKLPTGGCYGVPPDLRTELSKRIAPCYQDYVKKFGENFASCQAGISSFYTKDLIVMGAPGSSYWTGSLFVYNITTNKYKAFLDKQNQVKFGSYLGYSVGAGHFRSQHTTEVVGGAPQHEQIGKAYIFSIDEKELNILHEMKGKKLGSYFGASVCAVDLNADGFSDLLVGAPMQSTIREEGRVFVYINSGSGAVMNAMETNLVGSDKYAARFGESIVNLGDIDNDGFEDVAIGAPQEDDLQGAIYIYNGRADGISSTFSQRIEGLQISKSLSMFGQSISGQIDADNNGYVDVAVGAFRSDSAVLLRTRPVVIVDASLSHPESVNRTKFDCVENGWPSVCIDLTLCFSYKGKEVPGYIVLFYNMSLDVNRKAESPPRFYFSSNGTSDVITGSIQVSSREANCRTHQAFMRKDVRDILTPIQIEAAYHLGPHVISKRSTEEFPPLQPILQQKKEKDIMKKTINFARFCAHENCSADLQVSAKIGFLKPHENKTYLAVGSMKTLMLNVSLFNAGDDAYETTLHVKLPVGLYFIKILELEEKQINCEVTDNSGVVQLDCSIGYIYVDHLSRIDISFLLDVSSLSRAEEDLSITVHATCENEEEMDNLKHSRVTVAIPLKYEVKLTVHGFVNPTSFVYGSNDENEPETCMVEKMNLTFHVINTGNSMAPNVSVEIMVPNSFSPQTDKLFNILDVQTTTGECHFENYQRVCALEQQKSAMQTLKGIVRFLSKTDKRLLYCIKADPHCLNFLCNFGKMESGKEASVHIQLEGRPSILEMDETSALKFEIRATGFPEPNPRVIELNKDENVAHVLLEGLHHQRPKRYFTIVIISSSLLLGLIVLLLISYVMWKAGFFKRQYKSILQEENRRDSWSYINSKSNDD

Regarding `CC(C)CC(NC(=O)C1CCCN1C(=O)OC(C)(C)C)C(=O)NCC(N)=O` (stereo not drawn) (Boc-Pro-Leu-Gly-NH2; configuration not given here), the percent of DMSO control GFP in test [1] is 97.3% (inactive). For the same compound, the GFP response vs DMSO in test [2] was 98.9% (inactive); in test [4], 94.3% (inactive). In addition, the percent response of DMSO control in [3] is 92% (inactive). Moreover, the GFP response, % of DMSO in test [5] is 91.8% (inactive). Also, the double positive events in test [6] came to 62.8%. For the same compound, the vesicle binding response in [6] was 171% (inactive). In addition, the inhibition in test [7] was -3.97% (inactive); in [10], -1.69% (inactive); in test [14], 8% (inactive). Besides, the superoxide response (% of plate) in test [8] is 89.5% (inactive). Besides, the aptamer binding inhibition in test [9] is 4% (inactive). Further, the response in test [11] was -1.76% (inactive). In addition, the binding (% of control) in [12] was 102% (inactive). In test [13], the efflux inhibition (fraction of control) is 0.18 (inactive). For the same compound, in test [15], the differentiation response was 19.2% (inactive).
`COc1cc2c(cc1OC)C(c1cc(OC)c(OC)c(OC)c1)NCC2` (stereo not given): the percent of DMSO control GFP in test [1] is 101% (inactive). For the same compound, the figures for the GFP response vs DMSO in [2] and in test [4] were 103% (inactive) and 90.3% (inactive), respectively. The percent response of DMSO control in test [3] is 108% (inactive). The GFP response, % of DMSO in test [5] is 102% (inactive). The double positive events in [6] worked out at 59.3%. Moreover, the vesicle binding response in test [6] is 148% (inactive). Further, the inhibition in test [7] was -0.24% (inactive); in [10], -5.98% (inactive); in test [14], 7% (inactive). For the same compound, in test [8], the superoxide response (% of plate) is 102% (inactive). Further, the aptamer binding inhibition in [9] was 2% (inactive). For the same compound, the response in test [11] is -3.82% (inactive). Further, in test [12], the binding (% of control) is 96% (inactive). Also, the efflux inhibition (fraction of control) in test [13] was -0.01 (inactive). Moreover, the differentiation response in [15] is -14.7% (inactive).
Take `COc1ccc(OC)c(-n2c(Cn3c(-c4ccccn4)nc4ccccc43)n[nH]c2=S)c1`: the percent of DMSO control GFP in [1] is 98.5% (inactive). Besides, the values for the GFP response vs DMSO in test [2] and in [4] were 101% (inactive) and 90.3% (inactive), respectively. Also, the percent response of DMSO control in test [3] is 93% (inactive). The GFP response, % of DMSO in [5] was 91.8% (inactive). Also, the double positive events in test [6] amounted to 62.6%. In [6], the vesicle binding response is 144% (inactive). For the same compound, the inhibition in test [7] was 7.22% (inactive); in test [10], 6.75% (inactive); in test [14] it was -8% (inactive). Besides, the superoxide response (% of plate) in [8] was 97.4% (inactive). Further, the aptamer binding inhibition in [9] was 1% (inactive). Moreover, in test [11], the response is -0.2% (inactive). The binding (% of control) in test [12] is 105% (inactive). For the same compound, in test [13], the efflux inhibition (fraction of control) is 0.44 (active). For the same compound, the differentiation response in test [15] is -9.89% (inactive).
Take `Cc1ccc2c(c1)C(O)(c1c(C)[nH]c3ccccc13)C(=O)N2` (stereo not given): in test [1], the percent of DMSO control GFP was 98.6% (inactive). For the same compound, the GFP response vs DMSO in test [2] was 97.9% (inactive); in [4], 96.4% (inactive). Moreover, the percent response of DMSO control in test [3] was 106% (inactive). For the same compound, the GFP response, % of DMSO in test [5] is 90.1% (inactive). In test [6], this compound came in with a double positive events of 57.8%. Besides, the vesicle binding response in test [6] was 259% (inactive). In addition, the inhibition is -4.9% (inactive) in test [7], -11.2% (inactive) in test [10] and 5% (inactive) in test [14]. In addition, the superoxide response (% of plate) in test [8] is 98.1% (inactive). Also, in [9], the aptamer binding inhibition is -1% (inactive). In addition, the response in [11] was -5.66% (inactive). Moreover, in [12], the binding (% of control) was 102% (inactive). The efflux inhibition (fraction of control) in test [13] was 0.1 (inactive). The differentiation response in [15] was -34.1% (inactive).
For `CN(Cc1ccccc1)CC(O)COc1ccc(CNCc2cccnc2)cc1` (stereo not given), in test [1], the percent of DMSO control GFP is 101% (inactive). The GFP response vs DMSO is 102% (inactive) in [2] and 91.3% (inactive) in test [4]. The percent response of DMSO control in test [3] is 103% (inactive). Also, the GFP response, % of DMSO in [5] was 100% (inactive). In [6], this compound gave a double positive events of 56.7%. In addition, the vesicle binding response in test [6] was 211% (inactive). Besides, the inhibition in test [7] is -1.17% (inactive); in test [10] it was -7.34% (inactive); in [14] it was 9% (inactive). The superoxide response (% of plate) in test [8] is 93.8% (inactive). Moreover, the aptamer binding inhibition in test [9] is -6% (inactive). The response in [11] is 2.19% (inactive). In addition, the binding (% of control) in [12] is 105% (inactive). For the same compound, the efflux inhibition (fraction of control) in test [13] is -0.16 (inactive). Besides, in test [15], the differentiation response was 24% (inactive).
